SMILES strings stand for the structures. The source made the active and inactive calls. The calls were made as follows: active = hit-call score of the fitted dose curve at least 0.9, where 1 is the maximum; inactive = score below 0.9.

This test is described as follows: CCTE_Shafer_MEA_acute_firing_rate_mean: CCTE's Neural Acute Assay for Mean Firing Rate, Shafer Lab (AID 2284009). On the procedure: CCTE_Shafer_MEA_acute assay is conducted using Axion Biosystems 48 well microelectrode array (MEA) plates and Maestro recording system. Each well of the MEA plate contains a grid of 16 microelectrodes embedded in the culture surface. Electrically active cells, such as neurons, can be cultured over the electrodes, and electrical activity in these cells can be recorded extracellularly. The spontaneous firing of neurons is captured from each electrode on a microsecond timescale providing both temporally and spatially precise data. […] The CCTE_Shafer_MEA_acute assay uses primary cultures of rat cortical neurons. As these cultures mature over time, neural networks develop functional activity and form cohesive networks in which electrical activity can be highly coordinated. Baseline 40-minute recordings are made on days post-plating 13 or 15, followed by a secondary 40-minute recording after chemical exposure.CCTE_Shafer_MEA_acute_firing_rate_mean is a component of the CCTE_Shafer_MEA_acute assay. It measures the frequency number of spikes (action potential firings) as the total number of spikes divided by the length of the recording in a microelectrode array (MEA) using Axion Biosystems Maestro 768 channel amplifier with the AxIS adaptive spike detector. The firing rate is divided by the number of electrodes to report a well-mean value. The recordings before and after chemical treatment are used to calculate a percent change in the mean firing rate in each well.Data from the assay component CCTE_Shafer_MEA_acute_firing_rate_mean was analyzed into 1 assay endpoint. This assay endpoint, CCTE_Shafer_MEA_acute_firing_rate_mean, was analyzed in the negative analysis fitting direction relative to DMSO as the negative control and baseline of activity. Using a type of functional reporter, gain or loss-of-signal activity can be used to understand electrical activity.
Spontaneous activity in the cortical cultures was recorded using an Axion Biosystems Maestro 768 channel amplifier and Axion Integrated Studios (AxIS) v1.8 (or later) software. The amplifier recorded from all channels simultaneously (gain = 1200 x; sampling rate = 12.5 kHz/channel): raw signals were filtered with a Butterworth band-pass filter (300-5000 Hz), which filters out slower local field potentials leaving only fast potentials, i.e., "spikes", arising from extracellular currents associated with action potentials (Pine 2006; Wheeler and Nam 2011). On-line spike detection of filtered signals was conducted with the AxIS adaptive spike detector, using a threshold of 8x the root mean squared (rms) noise on each channel. Any electrodes with rms noise levels greater than 5 uV were grounded (e.g., no data were recorded). Once grounded, an electrode was grounded for the duration of the experiment. All recordings were conducted at 37 C. Wells were deemed usable if on the day of the exposure >/= 10 electrodes were active (defined as >/= 5 spikes/min). On DIV 13 or 15, a minimum of three wells from one cortical culture preparation were treated with each compound (0.03-40 uM). Prior to recording baseline activity, each mwMEA plate was placed in the Maestro at 37 C and allowed to sit for 20 min while firing rates stabilized. Baseline activity (40 min) was recorded before the addition of each compound. An additional 40 min of spontaneous activity was recorded in the presence of each compound. Changes in network parameters relative to baseline were assessed following compound treatment.
For `O=C(CCCN1CCC(O)(c2ccc(Cl)cc2)CC1)c1ccc(F)cc1`, the concentration at half-maximal activity (AC50) (in general, the concentration at which the activity in the assay is half-maximal) is 1780 nM (active).
Consider `O=C1NS(=O)(=O)c2ccccc21`, for which the half-maximal activity concentration (AC50) is 9.78 nM (active).
In the case of `CC(=O)Nc1ccc(O)cc1`, the compound was classed as inactive.
Consider `Oc1c(Cl)cc(Cl)cc1Sc1cc(Cl)cc(Cl)c1O`, for which the call was inactive.
On to `Oc1ccc(Cc2ccccc2O)cc1`, for which the AC50 is 0.868 nM (active).
Same read-out and setting: next, `CCC(C)c1ccccc1O` (configuration not stated): 2060 nM (active).
Take `CCCCC=O`: the result was inactive.
The same measure, in the same setting: next, `CCCCCCCCCCCC`: “inactive”; `N=C(N)c1ccc(OCCCCCOc2ccc(C(=N)N)cc2)cc1`: “inactive”.
On to `CCCCc1oc2ccccc2c1C(=O)c1cc(I)c(OCCN(CC)CC)c(I)c1`, for which the AC50 is 8870 nM (active).
Still for that read-out and setting: next, `CN(C)CCOC(c1ccccc1)c1ccccc1`: 4980 nM (active).
For the compound `OCC(CO)(CBr)CBr`, the compound was called inactive.

Source of the values: PubChem BioAssay (EPA / NIEHS).
